# Screens as filed in PubChem.
# A selection: hits, their analogues and other compounds. The true share with any hit is near 2.5%.
# rCAG RNA binder: molecules binding r(CAG) RNA repeats; actives 1.3% (n = 370,000); r(CAG) RNA repeat, TO-PRO-1 dye displacement fluorescence; inhibition, % at 3 µM;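 active = inhibition above the plate cutoff, the mean of all test compounds on that plate plus 3 SD, cut at about 35% in these data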;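 note: higher means more dye released from RNA so lower well fluorescence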
# PG9 Ab binder: small molecules binding HIV-1 gp120 antibody PG9. TR-FRET gp120-PG9 antibody binding. inhibition, % at 6.7 µM. actives 0.43% (n = 360,000). AID 624416; in the data active = inhibition above about 8.5%
# ABCB6 inh MLPCN: inhibitors of human ABC transporter ABCB6; Q9NP58; fluorescence ratio to DMSO, % at 10 µM; K562-ABCB6 porphyrin accumulation, flow cytometry, 1 h; active compounds read low; actives 0.19% (n = 360,000);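 active = fluorescence ratio to DMSO below 75%, the collection mean minus 3 SD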;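 note: signal is porphyrin accumulated inside mitochondria; lower ratio means ABCB6 inhibition with less porphyrin fluorescence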
# Target sequence (Q9NP58 whole entry, looked up): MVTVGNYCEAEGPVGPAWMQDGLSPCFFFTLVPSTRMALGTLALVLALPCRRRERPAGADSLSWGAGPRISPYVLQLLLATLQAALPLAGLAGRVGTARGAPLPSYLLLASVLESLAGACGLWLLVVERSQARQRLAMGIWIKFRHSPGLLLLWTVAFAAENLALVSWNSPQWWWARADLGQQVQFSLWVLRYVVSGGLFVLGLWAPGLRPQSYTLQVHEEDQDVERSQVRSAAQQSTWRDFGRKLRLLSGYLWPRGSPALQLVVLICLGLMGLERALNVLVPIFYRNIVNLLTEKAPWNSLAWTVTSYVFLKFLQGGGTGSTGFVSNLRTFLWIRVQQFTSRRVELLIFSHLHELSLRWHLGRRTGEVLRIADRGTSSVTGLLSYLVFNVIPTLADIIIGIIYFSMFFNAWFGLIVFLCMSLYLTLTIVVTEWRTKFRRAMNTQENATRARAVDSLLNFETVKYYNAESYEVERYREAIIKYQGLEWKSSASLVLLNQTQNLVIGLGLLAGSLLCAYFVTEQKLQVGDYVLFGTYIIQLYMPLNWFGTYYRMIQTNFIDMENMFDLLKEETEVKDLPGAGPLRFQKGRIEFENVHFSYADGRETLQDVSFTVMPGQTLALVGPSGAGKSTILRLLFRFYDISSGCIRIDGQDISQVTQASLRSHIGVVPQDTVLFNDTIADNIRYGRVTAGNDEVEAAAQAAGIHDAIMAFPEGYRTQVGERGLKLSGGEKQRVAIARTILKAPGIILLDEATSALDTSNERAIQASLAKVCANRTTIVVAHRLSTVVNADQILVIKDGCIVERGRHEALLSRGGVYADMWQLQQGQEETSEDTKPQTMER
# Exocytosis inh: blocks lytic granule exocytosis. TALL-104 LAMP-1 surface exposure, flow cytometry; cells stimulated with thapsigargin and PMA. inhibition, % at 10 µM. actives 0.66% (n = 360,000). AID 651702;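 active = inhibition above about 55%, limit read from the data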
# Numbers stand for hits; 0 = inactive; - = no result given.
SMILES,rCAG RNA binder,PG9 Ab binder,ABCB6 inh MLPCN,Exocytosis inh
CNC(=O)C1C(=S)NC(N)=C(C#N)C1c1ccccc1 (configuration not stated),0,0,0,69.2
COc1ccc(-c2nc3ccccc3[nH]2)cc1,0,0,0,0
O=[N+]([O-])c1ccc(N=Nc2ccc(O)cc2O)cc1,0,0,0,0
CCOC(=O)C1(Cc2ccccc2)CCN(Cc2cccc3c2OCO3)CC1,0,0,0,0
Cn1c(=O)[nH]c(=O)c2c1nc(SCCN1CCOCC1)n2CCCc1ccccc1,0,18.8,0,0
CCN(CC(=O)NCc1cccs1)C(=O)c1cccc(S(=O)(=O)N2CC(C)OC(C)C2)c1 (configuration not stated),0,0,0,0
Cc1ccc(C2c3[nH]c4ccccc4c3C[C@H]3C(=O)N(c4ccccc4C(=O)N4CCC(C(=O)O)CC4)C(=O)N23)cc1 (some centres not stated),0,0,0,0
CCOc1ccccc1NC(=O)CSc1nc(N)c(C#N)cc1C#N,0,66,0,0
Cc1ccc(C(=O)N/C(=C\c2ccc(-c3ccccc3[N+](=O)[O-])o2)C(=O)NCCCN2CCOCC2)cc1,0,0,0,91.1
Cc1oc(-c2ccc(-c3ccccc3)cc2)nc1CN1CCN(CC(=O)N(C)C)CC1,0,0,0,0
COC(=O)C1=C(C)OC(N)=C(C#N)C1c1ccccc1 (configuration not stated),0,0,0,0
CCCN(CC(=O)Nc1ccccc1OC)C(=O)Cc1ccccc1F,0,0,0,0
CC(OC(=O)c1ccc(Cl)cc1)C(=O)NCc1ccc2c(c1)OCO2 (configuration not stated),0,0,0,0
N#Cc1ccccc1NC(=O)COC(=O)c1ccc2c(c1)OCCO2,0,0,0,0
O=C(O)c1ccc(COc2ccc3ccccc3c2/C=C2/NC(=O)N(c3ccccc3)C2=O)cc1,73.7,0,0,0
Cc1c(O)cnc2nn(-c3ccccc3)c(=N)n12,0,0,0,0
O=C(N/N=C/c1ccc([N+](=O)[O-])o1)c1cn(-c2ccccc2)nc1-c1ccc(Cl)cc1,0,0,0,0
COc1ccc(/C=N/NC(=O)c2cc3c(OC)ccc(OC)c3[nH]2)cc1O,0,0,0,62
Cc1ccc(-c2nc3cccnc3s2)cc1NC(=O)c1ccco1,0,0,0,0
Cc1ccc(NC(=S)Nc2cccc3cnccc23)cc1C,0,0,0,55.8
Cc1[nH]nc(SCC(=O)NC2CCCCC2)c1[N+](=O)[O-],0,0,0,0
CC(=O)Nc1cccc(/C(C)=N/NC(=O)c2cccc(S(=O)(=O)N3CCCC3)c2)c1,0,0,72,0
CCc1nnc(NC(=O)c2ccc(NS(=O)(=O)c3ccccc3)cc2)s1,0,0,0,0
c1cc2c3c(cccc3c1)NC1(CCC3(CC1)Nc1cccc4cccc(c14)N3)N2,0,0,0,60.3
Clc1ccc2nc(-c3ccco3)c(Cc3ccccc3)n2c1,0,0,0,0
SMILES,rCAG RNA binder,PG9 Ab binder,ABCB6 inh MLPCN,Exocytosis inh
NC(=S)N=Nc1c(O)n(CCCl)c2ccc(Br)cc12,0,0,0,78.0
Cc1cc(N/N=C/c2ccccc2O)c2ccccc2n1,0,0,0,75.8
COc1cccc(/C=N/NC(=O)c2cc3cc([N+](=O)[O-])ccc3s2)c1O,0,0,0,69
S=C(Nc1cccc(Cl)c1)N(CCCN1CCCC1)Cc1cccn1Cc1ccc(Cl)cc1,0,0,0,85
Cc1ccc(N(CC(=O)NC2CCCC2)C(=O)CCC(=O)Nc2nccs2)c(C)c1,0,0,0,0
Cc1cc(C)nc(NS(=O)(=O)c2ccc(NC(=O)CSc3nc4ccccc4[nH]3)cc2)n1,0,0,0,0
Cc1c(Nc2cc(Cl)c3nonc3c2[N+](=O)[O-])c(=O)n(-c2ccccc2)n1C,0,0,38.0,0
CCOC(=O)C1=C(CSc2nc(-c3ccccc3)ccc2C#N)OC(N)=C(C#N)C1c1ccc(OC)cc1 (configuration not stated),0,0,0,74.6
CCCN(CCC)CC(O)Cn1cc(/C=C/C(=O)c2ccccc2)c2ccccc21 (configuration not stated),0,0,0,92.3
C[N+](C)(C)CCC(=O)N1C/C(=C/c2ccccc2)C(=O)/C(=C\c2ccccc2)C1,0,0,0,0
COc1ccc(OC)c(S(=O)(=O)Oc2ccc(N)c3ccccc23)c1,0,0,0,75
O=C(C1CCN(c2cncnc2)CC1)N1CCCC1,0,-,-,-
CC(C)(C)C1N=C(c2ccc3ccccc3c2)OC1=O (configuration not stated),0,0,0,64
Cc1ccc(S(=O)ONc2cccc(NOS(=O)c3ccc(C)cc3)c2)cc1 (configuration not stated),0,0,0,0
CCCn1c(=S)[nH]c2sc3c(c2c1=O)CCCC3,0,0,0,0
O=C(CSc1nc2ccccc2nc1SCC(=O)N1CCCCC1)N1CCCCC1,0,22.3,0,0
COCCN(C(=O)c1csnn1)C(C(=O)NC1CCCCC1)c1ccc(Cl)cc1 (configuration not stated),0,0,0,0
COCCN(Cc1cc2cc3c(cc2nc1Cl)OCO3)C(=O)c1ccc(C)cc1,0,0,0,0
CCCCN(C)CC(O)Cn1cc(/C=C/C(=O)c2ccc(C)cc2)c2ccccc21 (configuration not stated),0,0,0,69.5
O=C(CSc1nc2ccccc2nc1SCC(=O)N1CCOCC1)N1CCOCC1,0,0,0,0
COc1ccc(N=C2SC(C(=O)N3CCN(c4ccccc4)CC3)CC(=O)N2C)cc1 (configuration not stated),0,0,0,0
COc1ccc2c(c1)CC/C(=C\Nc1ccc3c(c1)OCO3)C2=O,0,0,0,101
O=C(N/N=C/c1ccccc1F)c1ccccc1OCc1ccccc1,0,0,0,107.4
COc1cc2cc3c(N)c(C(=O)NCc4ccco4)sc3nc2cc1OC,-,-,0,0
CCc1nnc(NC(=O)CSc2nc(C3CCCCC3)nc3ccccc23)s1,0,15.6,0,0
SMILES,rCAG RNA binder,PG9 Ab binder,ABCB6 inh MLPCN,Exocytosis inh
COc1cc(NC(=O)c2ccc3c(c2)OCO3)c2ncccc2c1,0,0,0,0
CCOC(=O)c1c(NC(=O)c2ccccc2)sc2c(O)c(CN(CC)CC)ccc12,0,0,69.0,0
COc1ccc2sc(N(CCCN(C)C)C(=O)c3ccc(S(=O)(=O)N4CCCC4)cc3)nc2c1,0,0,0,0
COCCn1c(SCC(=O)Nc2ccc(NC(=O)c3ccco3)c(OC)c2)nc2ccccc2c1=O,0,0,0,94.1
O=C1/C(=C\c2ccc(Br)cc2)SC(=S)N1NS(=O)(=O)c1ccccc1,0,0,0,56.6
CCN(CC)c1nc(-c2ccccn2)nc(-c2ccccc2)c1C#N,0,0,0,0
O=C(NCc1cccnc1)/C(=C/c1ccc(-c2ccc(Cl)cc2)o1)S(=O)(=O)c1ccccc1,0,0,0,86.7
CC(=O)c1cccc(NC(=O)COC(=O)CCC(=O)c2cccs2)c1,0,0,0,0
CN(C)S(=O)(=O)c1ccc(-c2csc(N/N=C/c3ccc(O)cc3)n2)cc1,0,0,0,100.9
